Data: PubChem BioAssay (Tox21)
Results filed as inconclusive are left out. Where a call stands in place of a potency, no number is given. Some structures have more than one record in an assay (separate samples or runs), and their calls can disagree. Active and inactive are the calls of the source. The call rests on the fitted dose curve; in most records, active means well fitted activation curve with a large enough effect in the signal ratio in the repeat runs (not every such curve was filed as active); inconclusive means weak or mixed curves, or effect the other way; inactive means no such curve, though single readings can be large or run the other way; the % refers to the signal ratio.

These compounds were tested against Glucocorticoid receptor (Homo sapiens) (UniProt P04150) (assay: qHTS assay to identify small molecule agonists of the glucocorticoid receptor (GR) signaling pathway (AID 720691)). Details: GR-bla HeLa, beta-lactamase reporter ratio, 18 h; series mostly up to 62.4 µM.
Glucocorticoid receptor (Homo sapiens), sequence (P04150 whole entry, looked up): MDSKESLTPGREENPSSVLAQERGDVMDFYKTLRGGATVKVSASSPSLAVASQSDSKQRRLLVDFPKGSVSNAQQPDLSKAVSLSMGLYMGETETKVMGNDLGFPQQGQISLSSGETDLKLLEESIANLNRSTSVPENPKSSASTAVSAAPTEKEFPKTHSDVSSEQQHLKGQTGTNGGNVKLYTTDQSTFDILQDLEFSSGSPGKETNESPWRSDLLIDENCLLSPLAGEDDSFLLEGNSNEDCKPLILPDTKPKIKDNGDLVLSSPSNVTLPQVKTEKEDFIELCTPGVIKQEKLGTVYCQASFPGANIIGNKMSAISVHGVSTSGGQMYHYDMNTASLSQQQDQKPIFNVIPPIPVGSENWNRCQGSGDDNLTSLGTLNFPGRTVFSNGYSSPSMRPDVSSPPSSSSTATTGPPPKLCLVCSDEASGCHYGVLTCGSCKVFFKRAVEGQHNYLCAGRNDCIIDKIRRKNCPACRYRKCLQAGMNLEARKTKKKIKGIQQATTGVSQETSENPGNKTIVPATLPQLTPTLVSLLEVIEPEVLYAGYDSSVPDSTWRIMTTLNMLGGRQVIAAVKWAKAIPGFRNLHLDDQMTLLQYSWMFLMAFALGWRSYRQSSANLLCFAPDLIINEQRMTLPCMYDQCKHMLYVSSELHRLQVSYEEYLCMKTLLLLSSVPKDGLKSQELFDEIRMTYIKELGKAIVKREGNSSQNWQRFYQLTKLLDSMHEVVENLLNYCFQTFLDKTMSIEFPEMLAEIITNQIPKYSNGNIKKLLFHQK
How it was run: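 Fluorescence intensity from LiveBLAzer B/G FRET substrate (2 h, room temperature) reports beta-lactamase expression driven by the glucocorticoid response element in GR-bla HeLa cells after 18 h compound exposure at 37 C.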
Potency means the concentration at half of the fitted maximal effect.

SMILES	Potency
Cc1ccc(S(=O)(=O)NC(=O)NN2CCCCCC2)cc1	inactive
NC(=O)NC1NC(=O)NC1=O (stereo unspecified)	inactive
CCCCCCCCCCCCCCCC(=O)O	inactive
O=C(C1CCCCC1)N1CC(=O)N2CCc3ccccc3C2C1 (stereo unspecified)	inactive
COc1c2occc2cc2ccc(=O)oc12	inactive
O=C(c1ccccc1)c1ccccc1	inactive
COc1ccc2[nH]cc(CCNC(C)=O)c2c1	inactive
CCCN(CCC)S(=O)(=O)c1ccc(C(=O)O)cc1	inactive
Nc1ccc(S(=O)(=O)Nc2nccs2)cc1	inactive
O=C(O)C(=O)O	inactive
N=C(N)c1ccc(OCCCCCOc2ccc(C(=N)N)cc2)cc1	inactive
NC(N)=NC(=O)c1nc(Cl)c(N)nc1N	inactive
Cc1cc(=O)[nH]c(=S)[nH]1	23.9 µM (active) and inactive
CCCCOC(=O)CC(CC(=O)OCCCC)(OC(C)=O)C(=O)OCCCC	inactive
CC(O)CO (stereo unspecified)	inactive
O=C(O)c1cc(N=Nc2ccc(S(=O)(=O)Nc3ccccn3)cc2)ccc1O	inactive
CCCCC1C(=O)N(c2ccccc2)N(c2ccccc2)C1=O	inactive
CCCCC(CC)COC(=O)/C=C/c1ccc(OC)cc1 (stereo unspecified)	inactive
NC(=O)c1ccccc1O	inactive
O=C(O)CS	inactive
Cc1cn([C@H]2C[C@H](N=[N+]=[N-])[C@@H](CO)O2)c(=O)[nH]c1=O	inactive
